Compound activity as filed in PubChem BioAssay.
An excerpt weighted towards active compounds, which were near 2.4% of everything screened.
D2 ag-1 – HTS Assay for Allosteric Agonists of the Human D2 Dopamine Receptor: Primary Screen for Agonists | D(2) dopamine receptor (Homo sapiens), P14416 | HEK293 T-REx D2 cells, calcium flux agonist mode | activation, % at 2 µM | 0.53% of 340,000 active | AID 485358, 2010;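 active = activation over 3 SD above normal in the single-dose calcium agonist read, cut at about 30% in these data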; note: 0% is about no effect
Target sequence (P14416 whole entry, looked up): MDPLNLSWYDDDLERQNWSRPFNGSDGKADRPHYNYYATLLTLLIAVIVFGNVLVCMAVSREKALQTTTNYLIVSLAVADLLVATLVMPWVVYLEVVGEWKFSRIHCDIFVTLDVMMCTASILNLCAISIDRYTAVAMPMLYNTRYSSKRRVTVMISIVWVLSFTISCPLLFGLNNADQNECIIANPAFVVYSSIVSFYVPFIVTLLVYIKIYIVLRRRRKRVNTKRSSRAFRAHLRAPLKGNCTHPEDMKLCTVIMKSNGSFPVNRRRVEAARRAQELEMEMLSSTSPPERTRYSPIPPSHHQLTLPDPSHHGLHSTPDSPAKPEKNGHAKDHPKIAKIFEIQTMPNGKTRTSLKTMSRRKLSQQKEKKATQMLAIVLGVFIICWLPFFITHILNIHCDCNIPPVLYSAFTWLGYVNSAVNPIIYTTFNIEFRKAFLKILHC
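Tetracycline-induced HEK293 Trex cells with D2 receptor force-coupled to calcium signaling, plated overnight at 30 C and loaded with no-wash calcium dye. Calcium flux read kinetically for 180 s after compound addition; responses flag agonists.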
D2 antagonist – HTS Assay for Allosteric Antagonists of the Human D2 Dopamine Receptor: Primary Screen for Antagonists. inhibition, % at 10 µM. 2% of 340,000 active. D(2) dopamine receptor (Homo sapiens), P14416. HEK293 TREx D2 cells, calcium flux, dopamine EC80; in the data active = inhibition above about 30%; inactive = below that, where a call was filed; note: 0% is about no effect
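Compounds are added to dye-loaded, induced HEK293 T-REx cells coupled to calcium release via D2; after a 3 min kinetic read an EC80 dopamine stimulus is given and fluorescence is recorded for 3 more min.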
D2 PAM-1 – HTS Assay for Positive Allosteric Modulators of the Human D2 Dopamine Receptor: Primary Screen for Potentiators; HEK293 T-REx D2, calcium flux, EC20 dopamine potentiation; 0.34% of 340,000 active; D(2) dopamine receptor (Homo sapiens), P14416; potentiation, % at 10 µM; AID 485347, 2010;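 active = potentiation over 3 SD above the plate norm, cut at about 30% in these data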; note: 0% is about no effect
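Tetracycline-induced Hek293 Trex D2 cells, force-coupled to calcium, loaded with no-wash calcium dye. Compound added with 180 s kinetic read for agonism, then EC20 dopamine and a further 180 s read for potentiation.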
D2 ag-2 – Beta-Arrestin HTS for Positive Allosteric Modulators of the Human D2 Dopamine Receptor: Agonists; D(2) dopamine receptor (Homo sapiens), P14416; AID 624465, 2012; DiscoveRx PathHunter D2 beta-arrestin, luminescence, 90 min; 100% = 57 uM dopamine signal; 0.084% of 360,000 active; activation, % (concentration not given with the values); in the data active = activation above about 40%; inconclusive = between about 15% and that limit
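Agonist mode: compounds alone added to overnight-plated D2 PathHunter cells for 90 min at 37 C, with 57 uM final dopamine (EC100) defining full response. Beta-arrestin recruitment detected by chemiluminescent reagent, read after 1 h at ambient temperature.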
D2 PAM-2 – Beta-Arrestin HTS for Positive Allosteric Modulators of the Human D2 Dopamine Receptor: Potentiators | D(2) dopamine receptor (Homo sapiens), P14416 | 0.23% of 360,000 active | DiscoveRx D2 beta-arrestin cells, luminescence, 90 min; 100% = 57 uM dopamine signal | potentiation, % (concentration not given with the values) | AID 624464, 2012; in the data active = potentiation above about 50%; inconclusive = mostly about 30% to 49%
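PathHunter beta-arrestin assay in DiscoveRx D2 cells. Compounds were added with an EC20 of dopamine (50 nM final) for 90 min at 37 deg C. Luminescence was read 1 h after detection reagent, with 57 uM dopamine as the EC100 control.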
* = called active by the depositor; ? = inconclusive; · = no result shown.

SMILES	D2 ag-1	D2 antagonist	D2 PAM-1	D2 ag-2	D2 PAM-2
CCOC(=O)CNC(=O)Cn1cnc2c(nnn2-c2ccccc2)c1=O	-0.2	-6.8	13.9	0.5	-3.0
COc1cc(Nc2cc(C)nc3ncnn23)cc(OC)c1	0.7	25.7	4.8	4.1	-5.1
CCOc1ccccc1N1CCN(CC(O)COCc2cccs2)CC1 (stereo unspecified)	8.4	67.7*	-28.4	-2.8	-19.2
COc1ccc(S(=O)(=O)Nc2ccc3c(c2)C(=O)N([C@H](C)CO)C[C@H](C)[C@@H](CN(C)C(=O)NC2CCCCC2)O3)cc1	·	·	·	1.2	-5.0
Cc1cc2nnc(SCC(=O)N3CCCCC3)n2c(N)n1	0.1	1.7	16.2	-4.5	-4.5
OC(COCc1cccs1)CN1CCN(c2ccccc2Cl)CC1 (stereo unspecified)	·	·	-23.6	3.0	-31.4
CCn1nnnc1-c1ccc(OC)c(S(=O)(=O)Nc2ccc(OC)cc2)c1	-0.1	36.5*	-4.2	1.0	7.0
O=c1c2ccccc2[nH]c(=S)n1CCN1CCN(Cc2ccccc2)CC1	0.4	51.7*	-28.5	-3.8	-22.3
CCCCOC(=O)c1ccc(OC(=O)c2cccnc2)cc1	-0.4	30.5*	2.0	-2.4	3.9
C#Cc1ccc(CN2CCN(CCCc3ccccc3)C(CCO)C2)cc1 (stereo unspecified)	-0.1	74.7*	-19.0	1.2	-25.9
O=C(Nc1ccc2c(c1)C(=O)OC2)c1ccc(C(F)(F)F)cc1	-0.6	33.7*	-14.9	-2.5	-14.7
O=C(Nc1ccccc1C(=O)NC1CC1)c1ccc([N+](=O)[O-])o1	0.3	-3.1	15.6	?	58.7*
Cc1ccc(C(=O)N2CCC2(C)C(=O)NC(C)C)cc1 (stereo unspecified)	·	·	·	4.2	-1.5
COc1cccc(NC(=O)CN2C(=O)NC(C)(c3ccc(C)cc3)C2=O)c1 (stereo unspecified)	-2.6	8.1	6.7	-2.8	-4.2
Cc1cc(NC(=O)Nc2ccccc2[N+](=O)[O-])n(C)n1	0.4	0.8	-2.8	3.1	-10.3
O=C(Cn1c(CO)nc2ccccc21)NC1CCCCCC1	1.3	25.7	-3.5	·	·
CC(=O)Nc1ccc(S(=O)(=O)Nc2cc(-c3cn4ccccc4n3)ccc2C)cc1	0.8	·	-1.7	·	·
CC(C)NCCOCCOc1ccc(Cl)cc1Br	0.1	66.9*	-28.8	-3.1	-36.1
COc1ccc(OC)c(C2C3CN(C(C)C)CC=C3C(C#N)=C(N)C2(C#N)C#N)c1 (stereo unspecified)	3.5	-7.0	-14.6	-6.1	-49.2
CSc1cccc(NC(=O)/C=C/c2ccccc2)c1	0.7	39.3*	-25.4	-1.7	-22.8
Cc1ccccc1C(=O)NCc1nnc(SCC(=O)N2CCN(c3ccccc3)CC2)n1C	-0.9	38.6*	-0.1	-5.8	-6.0
Cc1ccc2c(c1)C1CN(C)CCC1N2S(=O)(=O)c1ccc(C#N)cc1 (stereo unspecified)	0.1	39.5*	-5.0	-2.9	-32.0
Cc1cccc(CNC(=O)CS(=O)(=O)c2cccc3nsnc23)c1	0.6	·	-5.8	·	·
CCOc1ccc(NC(=O)CN(C)C(=O)CC2CCCCC2)cc1OCC	0.0	2.7	-10.9	3.3	-1.3
CC1CN(CCOCCSc2ccc(Cl)cc2)CC(C)O1 (stereo unspecified)	-0.7	50.2*	-14.1	-1.2	-62.4
SMILES	D2 ag-1	D2 antagonist	D2 PAM-1	D2 ag-2	D2 PAM-2
COc1ccccc1N1CCN(CC(O)COc2ccc(C)c(C)c2)CC1 (stereo unspecified)	·	·	·	-1.6	-20.0
Cc1ccc(-c2nnc(N(C)C(=O)c3cccnc3)s2)cc1	0.3	3.6	37.6*	3.3	12.2
COc1cccc(C2CC(c3ccc(Cl)cc3Cl)n3nc(N)nc3N2)c1 (stereo unspecified)	0.0	-0.3	15.2	6.4	-4.2
COc1ccc(NC(=S)N(CCCN2CCC(C)CC2)Cc2cccs2)cc1Cl	0.4	5.3	-8.5	-3.2	-22.2
Brc1cccc(OCCN2CCCCC2)c1	0.0	47.5*	-20.8	-3.4	-18.7
CN(C)C=NC(=O)c1cc(C(=O)c2ccccc2)c[nH]1	0.0	33.2*	-0.4	-1.6	-1.2
COc1ccc(Cl)cc1S(=O)(=O)NC1CC(C)(C)NC(C)(C)C1	·	·	-6.5	-3.4	-1.4
CN(C1=NS(=O)(=O)N=C(N(C)c2ccccc2)O1)c1ccccc1	·	·	·	-4.5	-4.6
CC(NC(=O)c1cccs1)C(c1cccs1)N1CCN(c2ccccc2)CC1 (stereo unspecified)	-0.3	7.2	54.5*	0.5	-4.1
Brc1ccc(C2Nc3cccc4cccc(c34)N2)o1	0.1	-8.4	4.1	8.0	61.3*
COc1cc(N=c2c([N+](=O)[O-])nn(-c3ccc4c(c3)OCCO4)n2O)cc(OC)c1	1.3	0.7	-1.7	9.4	68.3*
CCCCC1CCC(C(=O)N(CC(C)C)c2c(N)n(Cc3ccccc3)c(=O)[nH]c2=O)CC1 (stereo unspecified)	-0.9	-10.2	6.8	-2.2	-2.5
Cc1ccc(-c2nnc(N(C)C(=O)c3cccnc3)s2)cn1	-1.3	16.1	5.7	-1.3	22.9
COc1ccc(CCn2nc(C)c([N+](=O)[O-])c2C)cc1	-0.7	32.3*	-15.9	1.7	-6.4
O=C1c2cccc(O)c2C(=O)c2c(O)cc(CO)cc21	·	·	·	13.9	88.9*
O=C(CCNS(=O)(=O)c1ccc2c(c1)CCN2C(=O)C1CC1)N1CCN(c2cccc(C(F)(F)F)c2)CC1	-0.3	·	0.5	·	·
O=C(NCc1ccc2c(c1)CCN2C(=O)c1ccc(F)cc1)c1cc2ccccc2[nH]1	0.7	·	-12.9	·	·
CC1CCN(S(=O)(=O)c2cccc(C(=O)NCC3CCCO3)c2)CC1 (stereo unspecified)	0.0	-8.2	-7.4	3.7	-5.3
C/C(=N/O)c1c(O)c(C)c(-c2ccccc2)n(-c2ccccc2)c1=O	-0.1	-3.0	8.8	-2.1	7.9
COc1ccccc1N1CCN(C2CCCN(C(=O)c3oc(C)cc3C)C2)CC1 (stereo unspecified)	-0.7	46.0*	-24.8	-5.2	-41.7
CN1CCN(c2ccc(Cl)cc2NC(=O)C2COc3ccccc3O2)CC1 (stereo unspecified)	0.2	1.8	5.7	-0.3	-14.3
CC1(C)S[C@@H]2[C@H](NC(=O)[C@H](N)c3ccccc3)C(=O)N2[C@H]1C(=O)O	1.0	-20.1	3.5	-5.6	0.8
CCOc1ccc(N(C(=O)c2snc(C(N)=O)c2N)C(C(=O)NC2CCCC2)C(C)C)cc1 (stereo unspecified)	-1.0	-5.0	31.0*	-2.6	-6.8
Cc1ccc(S(=O)(=O)N2CCC(C(=O)Nc3ccc(S(=O)(=O)N4CCCC4)cc3)CC2)cc1C	0.0	-7.9	-1.6	0.0	0.4
